Data taken from the supplement of paper PMC11732987, “Enantioselective OTUD7B fragment discovery through chemoproteomics screening and high-throughput optimisation” (Communications Chemistry, 2025).

What was measured:
Assay in all cases: log2 ratio of Biotin-Ahx-Ub-VS probe labelling (fragment/DMSO); higher = less target engagement (more negative = stronger competition), active = hit call of the paper (q ≤ 0.05, log2 ratio ≤ -1)
Conditions in all cases: compound concentration: 200 uM; treatment time: 3 h
ALG13 = biological target: T1, ALG13 (UniProt Q9NP73)
T1 sequence (whole entry): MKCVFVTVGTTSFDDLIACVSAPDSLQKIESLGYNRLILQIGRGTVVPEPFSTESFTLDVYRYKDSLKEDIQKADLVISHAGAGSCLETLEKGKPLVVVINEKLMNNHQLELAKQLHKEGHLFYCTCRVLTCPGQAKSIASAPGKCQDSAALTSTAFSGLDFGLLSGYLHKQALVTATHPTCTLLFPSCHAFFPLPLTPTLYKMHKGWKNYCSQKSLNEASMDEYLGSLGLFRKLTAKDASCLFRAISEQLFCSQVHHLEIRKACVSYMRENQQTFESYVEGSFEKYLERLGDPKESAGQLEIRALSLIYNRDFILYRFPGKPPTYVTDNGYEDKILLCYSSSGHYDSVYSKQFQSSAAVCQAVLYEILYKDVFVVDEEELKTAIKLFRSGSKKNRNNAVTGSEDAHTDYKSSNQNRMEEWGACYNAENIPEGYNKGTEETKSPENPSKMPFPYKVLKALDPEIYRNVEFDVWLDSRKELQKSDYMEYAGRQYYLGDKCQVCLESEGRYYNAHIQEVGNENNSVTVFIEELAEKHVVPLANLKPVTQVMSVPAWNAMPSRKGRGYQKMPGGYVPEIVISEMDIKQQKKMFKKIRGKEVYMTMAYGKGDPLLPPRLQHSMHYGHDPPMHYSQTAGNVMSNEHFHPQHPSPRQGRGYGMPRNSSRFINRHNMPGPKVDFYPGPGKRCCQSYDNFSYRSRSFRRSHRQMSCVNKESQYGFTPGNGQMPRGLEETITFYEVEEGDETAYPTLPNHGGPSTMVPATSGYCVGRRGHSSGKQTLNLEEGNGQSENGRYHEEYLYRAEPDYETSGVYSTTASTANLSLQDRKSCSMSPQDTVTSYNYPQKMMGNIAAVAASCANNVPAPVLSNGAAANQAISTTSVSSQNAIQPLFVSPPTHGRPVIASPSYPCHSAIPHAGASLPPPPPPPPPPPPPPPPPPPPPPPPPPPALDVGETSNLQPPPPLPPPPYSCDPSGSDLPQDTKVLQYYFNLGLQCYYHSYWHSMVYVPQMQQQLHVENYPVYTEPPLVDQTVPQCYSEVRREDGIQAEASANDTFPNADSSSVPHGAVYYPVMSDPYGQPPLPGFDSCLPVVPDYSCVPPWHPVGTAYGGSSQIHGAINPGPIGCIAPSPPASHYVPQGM
Summary of the method: (§1)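 Labelling with Biotin-Ahx-Ub-VS (0.5 µM final, 1 h) followed a 3 h triplicate treatment of HEK293T lysate (495 µg per sample, Tris/CHAPS/IGEPAL buffer with protease inhibitors) with fragment at 200 µM or vehicle. Labelled DUBs were NeutrAvidin-enriched, digested with LysC and trypsin, and run by diaPASEF LC-MS/MS. The values, average log2 fragment/vehicle ratios by unpaired t-test, come from global-median-normalised Spectronaut label-free quantities. Proteins with ≥2 unique peptides were used.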

ATXN3 = ATXN3 (UniProt P54252)
Summary of the method: as §1

BAP1 = biological target: T2, BAP1 (UniProt Q92560)
T2 sequence (whole entry): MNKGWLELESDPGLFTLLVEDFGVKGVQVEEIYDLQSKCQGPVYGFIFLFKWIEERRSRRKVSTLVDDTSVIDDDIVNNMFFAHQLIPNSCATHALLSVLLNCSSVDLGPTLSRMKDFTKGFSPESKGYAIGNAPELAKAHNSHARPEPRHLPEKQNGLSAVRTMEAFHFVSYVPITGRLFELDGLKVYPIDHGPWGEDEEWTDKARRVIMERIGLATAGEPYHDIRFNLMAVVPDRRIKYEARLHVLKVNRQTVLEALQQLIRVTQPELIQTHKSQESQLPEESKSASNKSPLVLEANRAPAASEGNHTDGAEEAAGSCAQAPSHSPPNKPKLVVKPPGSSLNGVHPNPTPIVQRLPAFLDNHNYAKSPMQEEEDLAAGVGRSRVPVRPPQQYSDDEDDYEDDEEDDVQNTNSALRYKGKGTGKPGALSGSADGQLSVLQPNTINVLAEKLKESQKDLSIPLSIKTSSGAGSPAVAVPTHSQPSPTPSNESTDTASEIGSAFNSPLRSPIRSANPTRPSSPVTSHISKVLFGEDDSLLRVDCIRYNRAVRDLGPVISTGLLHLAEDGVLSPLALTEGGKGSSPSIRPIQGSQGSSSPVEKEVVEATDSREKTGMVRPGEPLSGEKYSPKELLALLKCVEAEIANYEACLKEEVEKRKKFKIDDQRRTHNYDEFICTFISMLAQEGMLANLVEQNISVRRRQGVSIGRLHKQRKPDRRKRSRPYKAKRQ
Summary of the method: as §1

EIF3F = EIF3F (UniProt O00303)
Summary of the method: as §1

EIF3H = EIF3H (UniProt O15372)
Summary of the method: as §1

FAM105A = biological target: T3, FAM105A (UniProt Q9NUU6)
T3 sequence (whole entry): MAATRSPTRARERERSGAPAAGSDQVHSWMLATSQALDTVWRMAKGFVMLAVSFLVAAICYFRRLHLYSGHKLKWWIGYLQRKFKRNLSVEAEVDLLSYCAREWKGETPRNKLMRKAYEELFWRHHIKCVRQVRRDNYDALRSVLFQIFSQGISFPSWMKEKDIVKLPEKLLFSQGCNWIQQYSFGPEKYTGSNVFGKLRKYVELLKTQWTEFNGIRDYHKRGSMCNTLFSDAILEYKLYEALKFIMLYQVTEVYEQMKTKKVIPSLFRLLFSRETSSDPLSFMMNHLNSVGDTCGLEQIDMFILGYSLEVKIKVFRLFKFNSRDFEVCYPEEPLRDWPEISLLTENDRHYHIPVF
Summary of the method: as §1

OTUB1 = OTUB1 (UniProt Q96FW1)
Summary of the method: as §1

OTUD4 = biological target: T4, OTUD4 (UniProt Q01804)
T4 sequence (whole entry): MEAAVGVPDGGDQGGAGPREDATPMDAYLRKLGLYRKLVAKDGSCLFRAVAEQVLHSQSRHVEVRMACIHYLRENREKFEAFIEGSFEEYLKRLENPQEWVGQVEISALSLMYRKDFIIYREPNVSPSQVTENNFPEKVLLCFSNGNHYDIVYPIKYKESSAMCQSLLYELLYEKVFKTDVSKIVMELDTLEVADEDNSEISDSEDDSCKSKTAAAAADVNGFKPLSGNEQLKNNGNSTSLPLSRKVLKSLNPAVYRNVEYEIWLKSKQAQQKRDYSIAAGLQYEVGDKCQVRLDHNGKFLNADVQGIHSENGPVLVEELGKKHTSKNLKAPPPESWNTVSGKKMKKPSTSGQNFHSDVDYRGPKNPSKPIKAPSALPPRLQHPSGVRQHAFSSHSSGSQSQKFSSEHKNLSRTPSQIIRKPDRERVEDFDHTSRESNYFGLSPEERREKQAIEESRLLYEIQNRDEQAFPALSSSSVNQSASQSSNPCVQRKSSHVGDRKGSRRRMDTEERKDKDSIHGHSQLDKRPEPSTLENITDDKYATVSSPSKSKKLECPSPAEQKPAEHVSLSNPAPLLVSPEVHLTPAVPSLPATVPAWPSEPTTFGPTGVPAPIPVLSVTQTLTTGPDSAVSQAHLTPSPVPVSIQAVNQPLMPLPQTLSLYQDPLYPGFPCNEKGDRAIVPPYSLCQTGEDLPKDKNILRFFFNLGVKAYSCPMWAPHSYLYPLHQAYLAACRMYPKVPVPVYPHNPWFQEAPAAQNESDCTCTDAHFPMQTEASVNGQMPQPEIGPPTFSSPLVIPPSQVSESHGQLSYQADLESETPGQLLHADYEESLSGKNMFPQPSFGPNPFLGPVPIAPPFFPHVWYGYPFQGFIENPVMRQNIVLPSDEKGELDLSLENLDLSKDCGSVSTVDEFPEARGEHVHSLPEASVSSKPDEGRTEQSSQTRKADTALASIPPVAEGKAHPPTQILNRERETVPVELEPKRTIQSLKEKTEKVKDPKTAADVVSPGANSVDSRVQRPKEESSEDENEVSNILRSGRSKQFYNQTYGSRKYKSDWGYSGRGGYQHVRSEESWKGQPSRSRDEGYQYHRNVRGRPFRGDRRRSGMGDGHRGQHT
Summary of the method: as §1

OTUD5 = biological target: T5, OTUD5 (UniProt Q96G74)
T5 sequence (whole entry): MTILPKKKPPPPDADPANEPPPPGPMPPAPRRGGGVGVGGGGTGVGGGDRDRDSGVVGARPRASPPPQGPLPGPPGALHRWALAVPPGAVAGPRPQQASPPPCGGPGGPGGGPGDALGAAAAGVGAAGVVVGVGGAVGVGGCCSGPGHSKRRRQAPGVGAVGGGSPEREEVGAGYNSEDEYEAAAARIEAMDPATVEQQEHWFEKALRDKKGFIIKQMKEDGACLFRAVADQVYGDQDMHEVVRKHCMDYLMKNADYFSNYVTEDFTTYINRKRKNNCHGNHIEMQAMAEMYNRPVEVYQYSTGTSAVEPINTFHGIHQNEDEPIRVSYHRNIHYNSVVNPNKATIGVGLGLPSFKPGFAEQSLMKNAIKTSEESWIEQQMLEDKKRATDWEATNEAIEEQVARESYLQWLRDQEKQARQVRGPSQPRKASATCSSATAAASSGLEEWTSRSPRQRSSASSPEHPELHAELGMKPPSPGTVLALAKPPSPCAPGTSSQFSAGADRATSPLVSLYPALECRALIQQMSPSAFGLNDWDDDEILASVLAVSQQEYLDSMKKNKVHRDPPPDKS
Summary of the method: as §1

Measured: log2 ratio of Biotin-Ahx-Ub-VS probe labelling

Chain of EIF3H (O15372 whole entry): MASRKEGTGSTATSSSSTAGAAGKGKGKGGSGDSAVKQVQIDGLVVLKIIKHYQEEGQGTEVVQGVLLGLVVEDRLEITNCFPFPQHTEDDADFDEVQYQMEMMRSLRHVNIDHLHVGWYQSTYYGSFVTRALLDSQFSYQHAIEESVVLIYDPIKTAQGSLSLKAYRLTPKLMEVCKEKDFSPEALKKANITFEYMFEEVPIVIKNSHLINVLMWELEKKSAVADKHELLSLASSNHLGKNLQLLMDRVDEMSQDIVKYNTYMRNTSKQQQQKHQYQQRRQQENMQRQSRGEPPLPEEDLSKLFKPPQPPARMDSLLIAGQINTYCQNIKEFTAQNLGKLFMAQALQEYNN
Chain of EIF3F (O00303 whole entry): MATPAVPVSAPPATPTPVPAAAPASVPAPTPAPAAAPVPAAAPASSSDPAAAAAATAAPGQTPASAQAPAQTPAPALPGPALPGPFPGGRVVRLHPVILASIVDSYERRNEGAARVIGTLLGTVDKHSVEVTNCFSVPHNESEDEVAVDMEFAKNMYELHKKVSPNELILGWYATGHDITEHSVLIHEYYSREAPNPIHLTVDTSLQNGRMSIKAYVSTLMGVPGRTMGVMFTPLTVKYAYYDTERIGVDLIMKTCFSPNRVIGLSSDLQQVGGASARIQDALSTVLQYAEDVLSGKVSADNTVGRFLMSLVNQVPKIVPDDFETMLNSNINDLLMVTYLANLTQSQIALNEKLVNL
Chain of OTUB1 (Q96FW1 whole entry): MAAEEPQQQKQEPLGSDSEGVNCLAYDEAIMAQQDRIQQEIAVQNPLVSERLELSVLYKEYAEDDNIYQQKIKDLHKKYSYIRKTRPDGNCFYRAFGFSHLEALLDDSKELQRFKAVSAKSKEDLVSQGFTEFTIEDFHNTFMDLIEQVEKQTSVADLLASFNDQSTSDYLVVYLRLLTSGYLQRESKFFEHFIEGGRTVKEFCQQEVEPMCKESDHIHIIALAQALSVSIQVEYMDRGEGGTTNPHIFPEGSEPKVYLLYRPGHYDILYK
Chain of ATXN3 (P54252 whole entry): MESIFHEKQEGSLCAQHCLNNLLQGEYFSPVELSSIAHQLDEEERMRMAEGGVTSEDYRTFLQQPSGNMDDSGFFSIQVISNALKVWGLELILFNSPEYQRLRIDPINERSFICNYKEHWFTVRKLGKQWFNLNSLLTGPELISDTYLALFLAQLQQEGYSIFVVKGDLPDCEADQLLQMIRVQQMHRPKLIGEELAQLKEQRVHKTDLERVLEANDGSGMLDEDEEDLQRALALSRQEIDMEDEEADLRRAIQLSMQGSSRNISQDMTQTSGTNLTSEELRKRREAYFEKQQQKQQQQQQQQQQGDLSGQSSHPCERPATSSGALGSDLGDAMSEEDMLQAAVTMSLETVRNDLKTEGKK

CC1Cc2ccccc2N1C(=O)CCl (centres undefined)
inactive: ALG13 -0.0487 | ATXN3 -0.989 | BAP1 -0.55 | EIF3F -0.355 | EIF3H 0.0594 | FAM105A -0.0636 | OTUB1 -0.626 | OTUD4 -0.544 | OTUD5 -0.957
